Measured values: PubChem BioAssay (NCI)
This is part of a sample that, as a whole, favours compounds with a hit. Of some 83,000 tested, about 20% had one in any assay.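 Activity criterion: percent growth below 10, measured after cells in 96-well plates were exposed to a single compound concentration for 48 hours.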 A number with no mark means an inactive call. The source made the active and inactive calls.

Legend:
Assay in all cases: NCI-60 one-dose screen, 48 h (100 = growth as untreated, 0 = no growth, -100 = all killed)
Details in all cases: 10 µM unless noted
HCT-15 colon = tested on: HCT-15 colon
HT29 colon = tested on: HT29 colon
SNB-75 CNS = tested on: SNB-75 CNS
SNB-19 CNS = tested on: SNB-19 CNS
U251 CNS = tested on: U251 CNS
PC-3 prostate = tested on: PC-3 prostate
SK-MEL-5 melanoma = tested on: SK-MEL-5 melanoma
UACC-62 melanoma = tested on: UACC-62 melanoma
LOX IMVI melanoma = tested on: LOX IMVI melanoma
SK-MEL-28 melanoma = tested on: SK-MEL-28 melanoma

Compound | growth (HCT-15 colon) | growth (HT29 colon) | growth (SNB-75 CNS) | growth (SNB-19 CNS) | growth (U251 CNS) | growth (PC-3 prostate) | growth (SK-MEL-5 melanoma) | growth (UACC-62 melanoma) | growth (LOX IMVI melanoma) | growth (SK-MEL-28 melanoma)
O=C(Nc1ccc(-n2cc(-c3ccncc3)c(-c3ccc(Cl)c(O)c3)n2)cc1)c1ccc(Cl)c(C(F)(F)F)c1 | -28% (active) | -86.3% (active) | -48.6% (active) | 32.5% | -49.1% (active) | -19.9% (active) | -97.5% (active) | -3.14% (active) | -5.19% (active) | -38.3% (active)
C#CCCCCCCC[C@@H]1OC(=O)[C@H]([C@@H](C)CC)NC(=O)[C@H]([C@@H](C)CC)NC(=O)CC(=O)[C@@H]1C | 98.2% | 115% | 76.1% | 97.7% | 103% | 85.9% | 101% | 88.7% | 92.1% | 108%
C/C=C(/C)C(=O)OC1C=C(CO)C(=O)C(OC(=O)C(C)(O)C(C)Cl)C1C(C)C (stereo unspecified) | -20.7% (active) | -32.5% (active) | 20% | -1.69% (active) | -50% (active) | -24.8% (active) | -93% (active) | -77% (active) | -75.4% (active) | 
COc1ccc(Nc2c3ccccc3nc3ccccc23)cc1 | 25.2% | 8.49% (active) | 16.2% | 53.2% | 16.1% | 32.6% | 24.8% | 47.6% | 21.3% | 49.7%
CC(C)OC(=O)c1ccc2n1CCCc1cnc(Nc3ccccc3)nc1-2 | 43.7% | 72.5% | 98.6% | 89% | 76.4% | 75.7% | 61.1% | 64.7% | 78.7% | 92.9%
CCCCS(=O)(=O)c1cc(Nc2ccc(O)c3c2C(=O)c2ccccc2C3=O)ccc1C | 66.8% | 51.5% | 106% | 66.7% | 80.7% | 80.7% | -13.5% (active) | 32.8% | 51.5% | 71.5%
COc1cc(/C(=C2/O[C@@H]([C@H]3COC(C)(C)O3)[C@H]3OC(C)(C)O[C@@H]23)c2ccc3c(c2)OCO3)cc(OC)c1OC | 91.3% | 68.4% | 51.8% | 75.7% | 47.1% | 82.9% | 71.2% | 76.1% | 47% | 
Oc1ccccc1\C=N/N=C/C=C/c1ccccc1 | 103% | 92.3% | 88.4% | 93.9% | 99.5% | 89.7% | 97.4% | 93.2% | 91.1% | 
CCCCCCCCCCCCc1ccc([N+](CC)(CC)CC)cc1 | 96% | 39.3% | 33.5% | 31.7% | 29.6% | 25.1% | -75.5% (active) | 11.1% | 32.9% | 
COc1ccc(C(O)(c2ccccc2)C(C(=O)O)c2ccccc2)cc1 (stereo unspecified) | 107% | 91.3% | 94.6% | 96.9% | 116% | 85.8% | 102% | 93.6% | 96.7% | 112%
C=C(C)C(C(=O)OCC)(C(=O)OCC)C(C)C | 102% | 116% | 86.5% | 99.9% | 102% | 108% | 98.3% | 103% | 102% | 97%
CCCCN(CCCC)c1ccc(C(=O)O)cc1 | 97.3% | 108% | 83.2% | 84.8% | 100% | 102% | 100% | 103% | 99.4% | 107%
O=C(CN1C(=O)NC(c2ccccc2)(c2ccccc2)C1=O)c1ccc(N2CCCC2)cc1 | 64.7% | 65.3% | 77.8% | 90.7% | 76.6% | 71.8% | 70.8% | 89.5% | 74.2% | 73.9%
CCCCCCCCC1OC1CCCCCCCC(=O)O (stereo unspecified) | 96.6% | 118% | 92.9% | 101% | 91.3% | 89.9% | 98% | 88.5% | 109% | 110%
CC(=O)CC(=O)OC/C=C(/C)CCC=C(C)C | 102% | 108% | 105% | 107% | 104% | 111% | 99.6% | 97.9% | 97.7% | 113%
Cc1ncc(C(=O)Nc2ccc(CN3CCN(C)CC3)c(C(F)(F)F)c2)cc1C#Cc1cnc(NC2CC2)c2ncccc12 | -91.9% (active) | -80.7% (active) | -96.5% (active) | -97.2% (active) | -95% (active) | -66.9% (active) | -98.5% (active) | -62.8% (active) | -81% (active) | -91.5% (active)
CC(C)(C)OC(=O)N1C/C(=C\c2ccccc2)C(=O)/C(=C/c2ccccc2)C1 | 96.5% | 94.1% | 74.9% | 91.2% | 90.5% | 81% | 108% | 84% | 95.1% | 107%
COc1cc(NC(C)CCCN)c2nc(C)ccc2c1OC (stereo unspecified) | 106% | 93.2% | 98.7% | 107% | 94.7% | 85.9% | 101% | 108% | 106% | 101%
CCOC(=O)CCCCCCCCC(=O)OCC | 117% | 109% | 102% | 103% | 97.2% | 101% | 107% | 102% | 96.9% | 110%
C/C=C(/C)C(=O)OC1C=C(CO)C(=O)C(OC(=O)C2(C)OC2C)C1C(C)C (stereo unspecified) | -14.5% (active) | -60.3% (active) | 23.6% | 12.1% | -23.1% (active) | -7.66% (active) | -92.8% (active) | -73.7% (active) | -83.8% (active) | -49% (active)
COc1cc(-c2nc(/C=C3/C(=O)Nc4ccccc43)c3ccccn23)cc(OC)c1OC | 73.6% | 62.5% | 106% | 90.7% | 91.6% | 57.8% | 51.6% | 72.7% | 72.3% | 63%
Cc1ccc(C(=O)Nc2ccc(CN3CCN(C)CC3)c(C(F)(F)F)c2)cc1C#Cc1cnc(N)c2ccc(C#N)cc12 | 23.2% | 10.5% | 51.5% | 63.3% | 48.9% | 51.7% | 13.5% | 25.4% | 21% | 12.9%
C/C=C/C/C=C/[C@H](C)C[C@H](O)[C@@H]1C[C@@H]2O[C@H]2/C=C/[C@H](O)[C@@H](O)/C=C/C[C@H](C)CC(=O)O1 | 66.1% | 68.4% | 90.9% | 97.4% | 87.4% | 115% | 72.9% | 71.3% | 88.3% | 101%
O=C(O)c1occ(Cl)c1Cl | 105% | 122% | 99.2% | 109% | 104% | 109% | 113% | 112% | 99.7% | 116%
CC([C@H]1CCC2C3CCC4C[C@@H](N)CC[C@]4(C)C3CC[C@@]21C)N(C)C (stereo partly specified) | 3.11% (active) | 15.1% | 55.8% | 98.7% | 65.9% | 64.5% | -47.8% (active) | 50.9% | 17.5% | -26.6% (active)
CC1Cc2cc(F)ccc2-n2cccc21 (stereo unspecified) | 95% | 106% | 96.1% | 121% | 102% | 98.2% | 109% | 110% | 91.7% | 107%
CN(C)CCOC(=O)C(C)(C)C | 101% | 99.7% | 100% | 99.4% | 102% | 93.6% | 105% | 93.3% | 105% | 26%
